From PubChem BioAssay (NCI)
The panel holds about 79,000 compounds, 15% with a hit somewhere; the sample as a whole holds those more often. Calls of active or inactive are those of the source. Cut-off read from the data, not from the text of the source: active = growth inhibition above about 70%; inactive = the rest.

Experiments:
[1] = NCI Yeast Anticancer Drug Screen. Data for the rad52 strain (AID 147);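 note: 0% = growth of vehicle-treated control cultures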; conditions: S. cerevisiae rad52 mutant growth inhibition, hits give high values
Procedure, shortened: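 Growth of repair-deficient yeast cells was compared between compound-treated and vehicle-treated cultures to give percent inhibition.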

[2] = NCI Yeast Anticancer Drug Screen. Data for the wt1 strain (AID 149);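 note: 0% = growth of vehicle-treated wt1 cultures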; conditions: S. cerevisiae wt1 strain (SPY 50644) growth inhibition, hits give high values
Procedure, shortened: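 Growth inhibition read against vehicle controls after compound exposure of the wt1 yeast strain.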

[3] = NCI Yeast Anticancer Drug Screen. Data for the rad50EPP+ strain (AID 151);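 note: 0% = growth of vehicle-treated control cultures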; conditions: S. cerevisiae rad50 mutant strain, hits give high values
Procedure, shortened: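 Measured: growth inhibition of rad50EPP+ yeast. Reference: vehicle-treated controls. Screen uses strains with defined genetic alterations in DNA damage repair or cell cycle control.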

[4] = NCI Yeast Anticancer Drug Screen. Data for the mgt1 strain (AID 153); conditions: S. cerevisiae mgt1 mutant growth inhibition, hits give high values
Procedure, shortened: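 Compounds were applied to mgt1 mutant yeast, and growth was then compared against vehicle-treated control cultures to give percent inhibition.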

[5] = NCI Yeast Anticancer Drug Screen. Data for the rad50 strain (AID 155);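 note: 0% = growth of vehicle-only cultures of the same strain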; conditions: S. cerevisiae rad50 strain growth inhibition, hits give high values
Procedure, shortened: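 Readout: growth inhibition relative to vehicle-treated cultures. Compound exposure was carried out in a genetically defined yeast strain deficient in DNA damage repair.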

[6] = NCI Yeast Anticancer Drug Screen. Data for the mec2-1 strain (AID 157); conditions: S. cerevisiae mec2-1 strain, hits give high values
Procedure, shortened: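 Compounds were applied to mec2-1 yeast cells. Their growth was then compared with that of vehicle-treated cultures to give growth inhibition.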

[7] = NCI Yeast Anticancer Drug Screen. Data for the rad14 strain (AID 159);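 note: 0% = growth of vehicle-treated control cultures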; conditions: S. cerevisiae rad14 strain growth inhibition, hits give high values
Procedure, shortened: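 Growth inhibition vs vehicle controls; genetically altered yeast strain (DNA damage repair defect) treated with test compounds.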

[8] = NCI Yeast Anticancer Drug Screen. Data for the sgs1 mgt1 strain (AID 161);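 note: 0% = growth of cultures given vehicle only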; conditions: S. cerevisiae sgs1 mgt1 strain, hits give high values
Procedure, shortened: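 This yeast growth screen uses a strain with defined DNA-repair lesions; compound-treated growth is compared with vehicle-treated growth.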

[9] = NCI Yeast Anticancer Drug Screen. Data for the CLN2oe strain (AID 163);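 note: 0% = growth of vehicle-only control cultures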; conditions: S. cerevisiae CLN2oe strain, hits give high values
Procedure, shortened: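 Cells of an engineered yeast line with disturbed cell-cycle regulation are treated with compound. Inhibition of growth is then calculated relative to the vehicle-treated reference.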

[10] = NCI Yeast Anticancer Drug Screen. Data for the cln2 rad14 strain (AID 165);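 note: 0% = growth equal to vehicle treated cultures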; conditions: S. cerevisiae cln2 rad14 strain, hits give high values
Procedure, shortened: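 Strain: cln2 rad14 yeast, altered in cell cycle control and DNA damage repair. Read-out: growth inhibition vs vehicle.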

[11] = NCI Yeast Anticancer Drug Screen. Data for the bub3 strain (AID 167); conditions: S. cerevisiae bub3 mutant strain, hits give high values
Procedure, shortened: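 Readout: yeast growth inhibition, expressed relative to vehicle-only wells. The test organism is a mutant strain from a panel with lesions in DNA repair or checkpoint genes.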

[12] = NCI Yeast Anticancer Drug Screen. Data for the wt2 strain (AID 169);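 note: 0% = growth of vehicle-treated yeast cultures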; conditions: S. cerevisiae wt2 strain growth inhibition, hits give high values
Procedure, shortened: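 Growth of compound-treated yeast is measured and expressed as inhibition relative to vehicle-only controls.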

[13] = NCI Yeast Anticancer Drug Screen. Data for the mlh1 strain (AID 171);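 note: 0% = growth of vehicle-treated control cultures of the same strain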; conditions: S. cerevisiae mlh1 strain growth inhibition, hits give high values
Procedure, shortened: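 Test agents were incubated with yeast bearing a defined DNA damage repair or cell cycle control alteration; values are growth inhibition normalised to vehicle-treated cultures.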

[14] = NCI Yeast Anticancer Drug Screen. Data for the sgs1 strain (AID 173);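 note: 0% = growth of vehicle-only control cultures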; conditions: S. cerevisiae sgs1 mutant, hits give high values
Procedure, shortened: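 Strain with an altered DNA repair or cell cycle pathway exposed to compound. Growth then measured. Value = inhibition versus vehicle control.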

[15] = NCI Yeast Anticancer Drug Screen. Data for the mlh1 rad18 strain (AID 175); conditions: S. cerevisiae mlh1 rad18 strain growth inhibition, hits give high values
Procedure, shortened: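 A repair-deficient yeast strain is exposed to test compound, and growth is scored relative to vehicle-treated controls.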

[16] = NCI Yeast Anticancer Drug Screen. Data for the rad18 strain (AID 177); conditions: S. cerevisiae rad18 mutant growth inhibition, hits give high values
Procedure, shortened: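 DNA-repair-defective yeast; compound treatment; growth inhibition scored against vehicle.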

[17] = at 5.0 µM (retest, dose inferred, filed as 0.5)
[18] = at 50.0 µM (retest, dose inferred, filed as 5.0)

Measured: growth inhibition

C/C=C/SC(=Nc1ccccc1)Nc1ccccc1
inactive: [1]; at 1.2 µM -3% | [1]; at 3.7 µM -5% | [1]; at 11.0 µM -6% | [1]; at 33.0 µM -6% | [2]; at 1.2 µM -3% | [2]; at 3.7 µM 0% | [2]; at 11.0 µM -7% | [2]; at 33.0 µM -15% | [3]; at 1.2 µM 3% | [3]; at 3.7 µM 3% | [3]; at 11.0 µM 11% | [3]; at 33.0 µM 23% | [3]; at 100.0 µM 39% | [4]; at 1.2 µM -6% | [4]; at 3.7 µM -8% | [4]; at 11.0 µM -9% | [4]; at 33.0 µM -13% | [5]; at 1.2 µM -5% | [5]; at 3.7 µM -7% | [5]; [17] -10% | [5]; at 11.0 µM -7% | [5]; at 33.0 µM -8% | [6]; at 1.2 µM -6% | [6]; at 3.7 µM -5% | [6]; [17] -9% | [6]; at 11.0 µM -9% | [6]; at 33.0 µM -8% | [6]; [18] 67% | [6]; at 50.0 µM 49.2% | [7]; at 1.2 µM -4% | [7]; at 3.7 µM -4% | [7]; at 11.0 µM -5% | [7]; at 33.0 µM -4% | [8]; [17] -5% | [9]; at 1.2 µM -9% | [9]; at 3.7 µM -18% | [9]; at 11.0 µM -15% | [9]; at 33.0 µM -24% | [10]; [17] 2% | [10]; [18] 33% | [10]; at 50.0 µM 2.3% | [11]; at 1.2 µM 10% | [11]; at 3.7 µM 8% | [11]; [17] 10% | [11]; at 11.0 µM 7% | [11]; at 33.0 µM -12% | [11]; [18] 36% | [12]; at 1.2 µM -3% | [12]; at 3.7 µM -3% | [12]; at 11.0 µM -7% | [12]; at 33.0 µM -9% | [13]; at 1.2 µM -4% | [13]; at 3.7 µM -3% | [13]; at 11.0 µM -6% | [13]; at 33.0 µM -5% | [14]; at 1.2 µM -4% | [14]; at 3.7 µM -5% | [14]; at 11.0 µM -7% | [14]; at 33.0 µM -3% | [15]; [17] -10% | [15]; at 50.0 µM 66.3% | [16]; at 1.2 µM -2% | [16]; at 3.7 µM -5% | [16]; at 11.0 µM -8% | [16]; at 33.0 µM -9%
active: [1]; at 100.0 µM 99% | [2]; at 100.0 µM 97% | [4]; at 100.0 µM 98% | [5]; [18] 78% | [5]; at 50.0 µM 88% | [5]; at 100.0 µM 98% | [6]; at 100.0 µM 98% | [7]; at 100.0 µM 99% | [8]; [18] 71% | [8]; at 50.0 µM 90.8% | [9]; at 100.0 µM 97% | [11]; at 50.0 µM 92.5% | [11]; at 100.0 µM 98% | [12]; at 100.0 µM 98% | [13]; at 100.0 µM 98% | [14]; at 100.0 µM 98% | [15]; [18] 70% | [16]; at 100.0 µM 98%

COc1cccc2c1C(=O)c1c(O)c3c(c(O)c1C2=O)C[C@@](O)(C(C)=O)C[C@@H]3OC1CC(OC(C)=O)C(OC(C)=O)C(C)O1 (stereo partly specified)
inactive: [1]; at 1.2 µM -12% | [1]; at 3.7 µM -7% | [1]; at 11.0 µM 37% | [1]; at 33.0 µM 48% | [1]; at 100.0 µM 40% | [2]; at 1.2 µM -26% | [2]; at 3.7 µM -43% | [2]; at 11.0 µM -46% | [2]; at 33.0 µM -24% | [2]; at 100.0 µM -28% | [3]; at 1.2 µM -11% | [3]; at 3.7 µM -16% | [3]; at 11.0 µM -7% | [3]; at 33.0 µM 7% | [3]; at 100.0 µM 36% | [4]; at 1.2 µM -41% | [4]; at 3.7 µM -51% | [4]; at 11.0 µM -33% | [4]; at 33.0 µM -22% | [4]; at 100.0 µM -11% | [5]; at 1.2 µM -40% | [5]; at 3.7 µM -11% | [5]; [17] 22% | [5]; at 11.0 µM 39% | [5]; at 33.0 µM 51% | [5]; at 50.0 µM 56.2% | [5]; at 100.0 µM 47% | [6]; at 1.2 µM -64% | [6]; at 3.7 µM -46% | [6]; [17] 13% | [6]; at 11.0 µM -34% | [6]; at 33.0 µM -25% | [6]; [18] 41% | [6]; at 50.0 µM 60% | [6]; at 100.0 µM 1% | [7]; at 1.2 µM -35% | [7]; at 3.7 µM -3% | [7]; at 11.0 µM -6% | [7]; at 33.0 µM 10% | [7]; at 100.0 µM 29% | [9]; at 1.2 µM 3% | [9]; at 3.7 µM -2% | [9]; at 11.0 µM 12% | [9]; at 33.0 µM 11% | [9]; at 100.0 µM 19% | [10]; at 50.0 µM 17.3% | [11]; at 1.2 µM -54% | [11]; at 3.7 µM -38% | [11]; at 11.0 µM -50% | [11]; at 33.0 µM -35% | [11]; at 100.0 µM -4% | [12]; at 1.2 µM -23% | [12]; at 3.7 µM -18% | [12]; at 11.0 µM -2% | [12]; at 33.0 µM 0% | [12]; at 100.0 µM 12% | [13]; at 1.2 µM -41% | [13]; at 3.7 µM -37% | [13]; at 11.0 µM -30% | [13]; at 33.0 µM -8% | [13]; at 100.0 µM 18% | [14]; at 1.2 µM -17% | [14]; at 3.7 µM -23% | [14]; at 11.0 µM -14% | [14]; at 33.0 µM -3% | [14]; at 100.0 µM -9% | [15]; [17] 23% | [15]; [18] 62% | [16]; at 1.2 µM -28% | [16]; at 3.7 µM -29% | [16]; at 11.0 µM -16% | [16]; at 33.0 µM -5% | [16]; at 100.0 µM -1%
active: [5]; [18] 76% | [8]; [17] 98% | [8]; [18] 96% | [8]; at 50.0 µM 77% | [10]; [17] 96% | [10]; [18] 97% | [11]; [17] 98% | [11]; [18] 97% | [11]; at 50.0 µM 75.7% | [15]; at 50.0 µM 82.7%
